High-throughput results from PubChem BioAssay.
Hits are enriched below; roughly 8.1% of the tested compounds scored in any of these assays.
SW480 rereplic: inducers of DNA re-replication in SW480 colon cancer cells. SW480 DNA re-replication, Hoechst DNA content imaging, 48 h. Potency, µM (titrated, usually from 46.1 µM), without a hit: at the top dose re-replication activation, usual class: activators. 1.8% of 340,000 active. AID 624297; note: % of control where 0% means no effect; nearly all actives have a fitted effect of over 55% in size
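250 cells/well; 23 nL cpd via pin tool; 48 hr, 37 C, 5% CO2; Hoechst 40 min; imager read of total nuclear intensity, ex 405/em 500-530 nm.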
KB-3-1 cytotox: KB-3-1 parental cell cytotoxicity. KB-3-1 viability, CellTiter-Glo ATP luminescence, 72 h. Potency, µM (doses to about 46.1 µM), actives largely listed as cytotoxic. 1.4% of 400,000 active; note: % is set by controls: 0 for no effect and ±100 for the full control effect; nearly all actives have a fitted effect of over 60% in size
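KB-3-1 parental drug-naive adenocarcinoma cells in DMEM/10% FBS, incubated 72 h at 37 C with pin-transferred compounds across a concentration series. Viability by CellTiter-Glo luminescence; concentration-response curves fitted after normalization.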
KB-V1 cytotox: kills drug-selected multidrug resistant KB-V1 cells; KB-V1 MDR cells viability, CellTiter-Glo, 72 h; Potency, µM (highest dose often 46.1 µM), hits mostly cytotoxic; 3.4% of 400,000 active; AID 1347076; note: % is set by controls: 0 for no effect and ±100 for the full control effect; nearly all actives have a fitted effect of over 60% in size
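KB-V1 MDR subline cells in DMEM (phenol-red free, 10% FBS) exposed to compounds in qHTS concentration series for 72 h at 37 degrees C. Viability read by CellTiter-Glo luminescence; concentration-effect curves fitted after normalization and correction.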
ELG1 repair inh: inhibitors of ELG1-dependent DNA repair in HEK293T cells; 2.3% of 330,000 active; AID 504467; HEK293T ELG1-luciferase reporter, luminescence, 16 h; DNA damage induced by 5-fluorouridine; Potency, µM (top dose mostly 46.1 µM), for the others: top-dose activity change, negative = inhibition, actives largely listed as inhibitors; note: % is set by controls: 0 for no effect and ±100 for the full control effect; nearly all actives have a fitted effect of over 55% in size
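Step one: seed 2,000 cells per well. Step two: pin-transfer compound or DMSO alongside 5-fluorouridine. Step three: incubate 16 hr, 37 °C, 5% CO2. Step four: add ONE-Glo, wait 30 min, read luminescence.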
MCF10A rerep: inducers of DNA re-replication in MCF 10A breast cells | MCF 10A DNA re-replication, Hoechst nuclear intensity, 48 h | Potency, µM (titrated, usually from 46.1 µM), inactives show at the top dose activity, positive = re-replication, actives largely listed as activators | 2.9% of 350,000 active; note: % of control where 0% means no effect; nearly all actives have a fitted effect of over 50% in size
The depositor's hits bear a star; i = inactive; u = inconclusive; x = no result shown; [ ] = another dose, or the depositor's remark. Calls come from the whole dose curve; as a rule, active = well fitted curve in the direction sought with a large enough effect; inconclusive = small, poorly fitted or top-dose-only effect, or another doubt; inactive = no such curve, though single readings can be large; an effect the other way counts as inactive or inconclusive. Potency is the fitted concentration of half-maximal effect.

SMILES	SW480 rereplic	KB-3-1 cytotox	KB-V1 cytotox	ELG1 repair inh	MCF10A rerep
CCn1c(COc2ccccc2C)nnc1SCC(=O)N1CCN(c2ccccc2)CC1	1%	u	8.2µM*	u	-4%
O=C(CNCc1ccccc1Cl)Nc1ccccc1N1CCCCC1	-2%	i	i	u	u
CC(=O)Nc1ccc(NC(=O)CSc2nccn2C)cc1	x	i	i	x	x
Clc1cccc(N2CCN(c3nc4ccccc4c4nc(-c5cccnc5)nn34)CC2)c1	x	i	i	x	x
Fc1ccc(NC(=S)NCc2cccs2)cc1	u	u	18µM*	2%	-55%
CCOC(=O)C1CCN(C(=O)Cn2ncc3c([nH]c4ccccc43)c2=O)CC1	-2%	i	u	19%	-2%
Cc1cc(C(F)F)n2nc(C(=O)Nc3ccc(S(=O)(=O)N4CCCC4)cc3)nc2n1	-2%	i	i	11%	-2%
O=C1c2ccccc2-c2cccc(C(=O)N3CCCCCC3)c21	12%	i	i	-1%	u
COc1cccc(C(=O)Nc2cccc(-c3nnc(-c4ccco4)o3)c2)c1	-6%	u	u	23µM*	u
CCCCC(=O)Oc1ccc2oc(-c3ccc(OC)cc3)cc(=O)c2c1	x	i	6.5µM*	x	x
O=C(CN1C(=O)c2ccc([N+](=O)[O-])cc2C1=O)Nc1cc(S(=O)(=O)N2CCOCC2)ccc1Cl	0%	u	i	16%	-5%
CC1(C)CC(N2CCN(Cc3ccccc3)CC2)=CC(=[N+]2CCCCC2)C1	-38%	1.5µM*	i	0.73µM*	-31%
COc1ccc(OC)c(-c2nnc3n(Cc4ccc(C)cc4)c(=O)c4ccccc4n23)c1	x	i	i	x	x
Oc1ccc(CN2CCc3ccccc3C2)c2cccnc12	u	4.6µM*	u	x	2.3µM*
COCCCNC(=O)Cn1cc(/C=C(\C#N)C(=O)NC2CC2)c2ccccc21	2%	i	i	-2%	8%
COc1ccc2c(C)cc(=O)oc2c1	u	i	i	x	-3%
COc1ccc(NC(=O)C2Cc3c(-c4cccc(C(N)=O)c4)ccnc3O2)cn1 (stereo not drawn)	x	u	i	x	x
COc1ccc2[nH]c3c(=O)n(N)c(C)nc3c2c1	x	i	i	-11%	-4%
C=CCn1c(SCC(=O)Nc2ccc(C)cc2C)nnc1-c1cccnc1	2%[9.22 µM]	i	i	-4%	-3%
c1ccc(CC2CCN(C3=Nc4cccc5cccc3c45)CC2)cc1	u	i	u	6%	9.2µM*
Cc1ccc(-c2cc3cccc[n+]3cc2-c2ccc(C)cc2)cc1	-11%	4.6µM*	i	u	u
Cc1nnc(SCc2cccc([N+](=O)[O-])c2)s1	-13%	i	i	u	1%
CCCn1nc(NC(=O)c2cccc(Cl)c2)c2cc3cccc(C)c3nc21	x	i	u	x	x
CN1CCN(c2ccc([N+](=O)[O-])c(-n3nc(-c4ccccc4)c4ccccc4c3=O)c2)CC1	9%	u	13µM*	20%	-1%
Cc1ccc(CNCc2cc3c(C(C)(C)C)nn(-c4ccccc4)c3[nH]c2=O)cc1	u	i	23µM*	-13%	u
SMILES	SW480 rereplic	KB-3-1 cytotox	KB-V1 cytotox	ELG1 repair inh	MCF10A rerep
COCCOC(=O)C1=C(C)NC(C)=C(C(=O)OC(C)C)C1c1cccc([N+](=O)[O-])c1 (stereo not drawn)	9%	i	i	12µM*	u
CCCC(C)NC(=O)c1sc2nc3n(c(=O)c2c1C)CCC3 (stereo not drawn)	-9%	i	u	8%	7%
CC1CCN(S(=O)(=O)c2cccc(C(=O)O)c2)CC1	-13%	i	i	1%	-6%
CC(O)c1nc2ccccc2n1C/C=C/c1ccccc1 (stereo not drawn)	0%	i	15µM*	13%	-6%
COc1ccc(-c2cc(-c3cccs3)c(C#N)c(SCC(=O)NCc3ccco3)n2)cc1	2.6µM*	u	u	u	1.5µM*
Brc1ccc2c(c1)C(c1ccc(N3CCOCC3)cc1)=NNC(c1cccs1)=N2	2%	i	i	u	13%
Cc1ccc([N+](=O)[O-])cc1S(=O)(=O)Nc1ccc(O)c(Sc2ncn[nH]2)c1	26%	i	i	2%	0%
CCOc1ccc(C(F)(F)F)cc1NC(=O)COc1ccc(C(F)(F)F)cc1[N+](=O)[O-]	-1%	i	i	-2%	5%
CSc1cccc(NC(=S)N2CCCN(Cc3cccc(Cl)c3)C2)c1	u	i	u	u	u
Cc1c(-c2ccccc2)oc2c(C(=O)N3CCN(c4ccccc4F)CC3)cccc2c1=O	-4%	u	4.6µM*	u	0%
Cc1cc(/C(O)=C2\C(=O)C(=O)N(CCN(C)C)C2c2ccncc2)ccc1OCc1ccccc1 (stereo not drawn)	-13%	i	i	14%	-2%
CC(=O)c1sc(N/N=C/c2cccc([N+](=O)[O-])c2)nc1C	11%	i	i	u	17%
C/C=C/c1ccc(OCC(=O)OCC(=O)NC2CC2)c(OC)c1	-6%	i	i	17%	1%
O=C(NCC(c1ccco1)N1CCOCC1)c1cccc([N+](=O)[O-])c1 (stereo not drawn)	-7%	i	i	-1%	-1%
CCOc1ccc(C(O)c2nccn2Cc2ccccc2)cc1 (stereo not drawn)	-2%[9.22 µM]	i	i	-11%	2%
CCc1nnc(NC(=O)c2sc3nc4c(cc3c2N)CCCCCC4)s1	u	i	i	u	18µM*
O=C(CC1(O)C(=O)N(Cc2ccccc2)c2ccccc21)c1ccncc1 (stereo not drawn)	-1%[9.22 µM]	u	i	2%	u
OC1(c2cccnc2)CCN(Cc2nnnn2Cc2ccccc2)CC1	-4%	i	i	4%	-3%
Cc1cc(NC(=O)CSc2ccc(-c3nc4cc(C)c(C)cc4[nH]3)cn2)no1	u	i	u	u	0.18µM*
COCCCNC(=O)/C(C#N)=C/c1cccc(NC(=O)c2ccccc2Cl)c1	1.6µM*	i	u	1%	26%
COc1ccc2sc(-c3ccc(S(C)(=O)=O)cc3)c(C(=O)NCCc3c[nH]c4ccccc34)c2c1	15%	i	i	18µM*	u
O=C(Nc1cccc(C(=O)O)c1)/C(=C\c1ccc2c(c1)OCO2)NC(=O)c1ccco1	-18%	i	i	18%	0.58µM*
Cn1cc(S(=O)(=O)N2CCCCCC2)cc1C(=O)N1CCN(c2cccc(Cl)c2)CC1	x	i	i	x	x
